Shown are actives, neighbours in structure and some others; about 1.4% of the full set was active somewhere.
TrxR1 substrate: substrates of rat thioredoxin reductase 1 | Potency, µM (highest dose often 114 µM), for inactives: at the highest dose activity change, negative = substrate turnover | purified TrxR1 substrate turnover, NADPH consumption readout | hit rate 0.01% among 390,000 | O89049; also: potency is read from the fitted curve at half-maximal effect; nearly all actives have a fitted effect of over 50% in size
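Rat TrxR1, dispensed at 90 nM, was prereduced with 400 uM NADPH (final) for 5 min at ~22 deg C, then incubated with compound 15 min before 400 uM selenite. A first-read NADPH fluorescence drop versus no-compound background flagged substrates.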
PKM2 activator: increases activity of human pyruvate kinase M2; P14618; AID 1631; hit rate 0.34% among 260,000; purified PKM2, Kinase-Glo ATP luminescence, activation; response scale: 0% is enzyme alone, no compound; Potency, µM (top dose mostly 57.5 µM), without a hit: at the top dose activation, usual class: activators; also: potency is read from the fitted curve at half-maximal effect; nearly all actives have a fitted effect of over 55% in size
Target sequence (P14618 whole entry, looked up): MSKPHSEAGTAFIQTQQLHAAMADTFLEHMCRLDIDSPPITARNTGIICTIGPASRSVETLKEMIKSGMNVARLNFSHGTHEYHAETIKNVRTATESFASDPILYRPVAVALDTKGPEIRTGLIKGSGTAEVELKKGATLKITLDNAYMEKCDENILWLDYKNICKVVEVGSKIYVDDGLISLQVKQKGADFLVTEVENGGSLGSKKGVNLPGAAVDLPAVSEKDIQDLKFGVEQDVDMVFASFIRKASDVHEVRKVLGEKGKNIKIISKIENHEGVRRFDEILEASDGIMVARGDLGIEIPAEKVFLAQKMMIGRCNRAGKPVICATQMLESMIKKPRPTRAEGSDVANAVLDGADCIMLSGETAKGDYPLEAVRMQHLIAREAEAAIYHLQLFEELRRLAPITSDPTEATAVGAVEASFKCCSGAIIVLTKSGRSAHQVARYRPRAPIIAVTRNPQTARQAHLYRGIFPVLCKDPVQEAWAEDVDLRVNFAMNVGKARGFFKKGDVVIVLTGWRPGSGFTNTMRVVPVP
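Purified hPK-M2 (>95%) run at intermediate activity with 0.1 mM ADP and 0.5 mM PEP in 50 mM imidazole pH 7.2, KCl, MgCl2; 1 h room temperature. ATP formed read by Kinase-Glo luminescence; normalized to uninhibited and no-enzyme controls.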
mIDH1 inhibitor: blocks human mutant IDH1 R132H enzyme. hit rate 0.093% among 390,000. O75874. Potency, µM (doses to about 76.6 µM), inactives show top-dose activity change, negative = inhibition, hits mostly inhibitors. IDH1-R132H enzyme, NADPH consumption, diaphorase/resazurin fluorescence; also: potency is read from the fitted curve at half-maximal effect; nearly all actives have a fitted effect of over 65% in size
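IDH1-R132H (0.5 ug/mL dispensed) in pH 7.5 Tris buffer was preincubated 30 min with compound, then given a substrate mix of 0.016 mM NADPH and 2 mM alpha-KG for 80 min at room temperature; remaining NADPH was read by diaphorase/resazurin fluorescence.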
TrxR1 inh: blocks rat thioredoxin reductase 1; O89049; hit rate 1% among 390,000; recombinant rTrxR1, NADPH fluorescence consumption, selenite substrate; Potency, µM (top dose mostly 114 µM), inactives show at the top dose activity change, negative = inhibition, usual class: inhibitors; also: potency is read from the fitted curve at half-maximal effect; nearly all actives have a fitted effect of over 65% in size
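Rat TrxR1 (90 nM in the dispensed reagent) was pre-reduced with 400 uM NADPH for 5 min at room temperature, then incubated with compound for 15 min. After 400 uM selenite was added, NADPH fluorescence (Ex 340/Em 450 nm) was followed for 8 min.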
LDHA inh: LDHA (human) enzyme inhibition; P00338; AID 1347041; activity change, % (values are at about 110 or 230 µM); hit rate 0.15% among 480,000; purified LDHA, NADH/diaphorase-resazurin fluorescence; stronger effect = lower value; in the data active = activity change below about -30%; inconclusive = mostly about -25% to -30%;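 also: plate controls were DMSO wells for no effect and wells without enzyme for full effect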
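Human LDH5 (2 nM) was incubated with 0.06 mM NADH and 0.2 mM pyruvate for 5 min at room temperature in Tris pH 7.4. Remaining NADH was coupled through diaphorase/resazurin, and resorufin fluorescence was read at 0 and 20 min.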
GLS inh: blocks human kidney-isoform glutaminase activity. O94925. GLS enzymatic activity, qHTS titration. Potency, µM (series often up to 45.5 µM), without a hit: at the top dose activity change, negative = inhibition, most hits filed as inhibitors. hit rate 0.21% among 410,000; also: potency is read from the fitted curve at half-maximal effect
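Human kidney-isoform GLS in 45 mM KH2PO4 pH 8.2, 0.02% Tween-20, with compound, started with 1mM L-Glutamine (added stock). Glutamate oxidase/HRP/Amplex red coupled fluorescence read at start and after 30 min at RT.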
Active calls of the source: *; i = inactive; ? = inconclusive; . = not tested or not shown; [ ] = dose if it differs, or a comment. Unless noted, calls follow the shape of the dose curve; as a rule, active = well fitted curve in the direction sought with a large enough effect; inconclusive = small, poorly fitted or top-dose-only effect, or another doubt; inactive = no such curve, though single readings can be large; an effect the other way counts as inactive or inconclusive. Unless noted, % is scaled to controls: 0 for no effect and ±100 for the full control effect.

SMILES	TrxR1 substrate	PKM2 activator	mIDH1 inhibitor	TrxR1 inh	LDHA inh	GLS inh
COc1cc(CN(C)CC(=O)N2c3ccccc3NC(=O)CC2C)ccc1OC(F)F (stereo not given)	.	.	.	.	-1	.
O=C1C=CC(=O)N1c1ccc(Sc2ccc([N+](=O)[O-])cc2)cc1	.	32µM*	.	.	.	.
C(=N\Nc1nc(-c2ccccc2)cs1)/c1cccnc1	-1%[57.1 µM]	10%	4%	-16%	1	-6%
O=c1c(C(c2ccc(F)cc2)c2c(O)nc3n(c2=O)CCS3)c(O)nc2n1CCS2	6%[57.1 µM]	0%	3%	13µM*	-3	1%
COc1ccc(C(=O)NCC(=O)OCc2ncc(-c3ccccc3)o2)cc1	.	.	.	.	0	.
Cn1cnnc1Sc1cc(N2CCN(S(=O)(=O)c3ccc4ccccc4c3)CC2)ccc1[N+](=O)[O-]	-15%	0.35µM*	3%	-14%	-1	6%
Cc1ccc2[nH]c(=O)c3cc(C(=O)N4CCN(C(=O)c5ccco5)CC4)sc3c2c1	8%[57.1 µM]	16µM*	1%	0%[57.1 µM]	-5	3%
CCOC(=O)N1CCC(N2CCN(S(=O)(=O)c3ccc(C)cc3)CC2)CC1	3%	-3%	7%	18%	-22	-2%
CCOc1ccc(C2c3c(oc4ccccc4c3=O)C(=O)N2CCCN2CCOCC2)cc1OCC (stereo not given)	2%	13%	-9%	?	3	-11%
CCCCN1C(=O)C(O)(CC(=O)c2cccnc2)c2ccccc21 (stereo not given)	.	.	.	.	5	.
Oc1ccc(Nc2nc(-c3ccccc3)nc3ccccc23)cc1	-7%	.	0%	4%[57.1 µM]	-8	7.9µM*
O=C(CSC1CCCCC1)c1ccc(O)cc1O	.	.	.	.	-9	.
Cc1ccc(OCc2cc(=O)n3oc(C)cc3n2)c(NC(=O)COc2cccc(C(F)(F)F)c2)c1	.	.	.	.	1	.
O=C(COc1ccccc1)N/N=C/c1ccc([N+](=O)[O-])o1	-4%	-6%	16%	50µM*	8	0%
CCOC(=O)C1C(c2ccccc2)NC(=S)NC1(C)O (stereo not given)	-2%	-3%	6%	7%[57.1 µM]	-4	2.8µM*
N#CC(C#N)=Cc1cc2ccccc2nc1N1CCCCC1	1%	5%	-6%	18µM*	5	?
Cc1ccc(-n2c(SCC(=O)NCc3ccco3)nnc2-c2cccnc2)c(C)c1	-2%	0%	-1%	56µM*	-1	13%
CCN(CC)CCNC(=O)c1n[nH]c(=O)c2ccccc12	.	.	.	.	-1	.
O=C(CCl)N1CCCC1c1ccc2c(c1)OCCO2 (stereo not given)	4%	.	0%	25µM*	-6	1%
O=c1[nH][nH]c(=O)c2c(NS(=O)(=O)c3ccccc3)cccc12	-15%[57.1 µM]	11µM*	15%	27%[57.1 µM]	-3	-7%
CCOc1ccc(NC(=O)c2nc(S(=O)(=O)Cc3ccccc3F)ncc2Cl)cc1	7%	.	-20%	1.8µM*	-15	-4%
CN(C)CCCNCC(=O)c1c(-c2ccccc2)n(C)c2ccccc12	2%	.	-8%	-6%	-37*	-19%
O=c1c2ccccc2[nH]c2ccc(O)cc12	81%	-1%	2%	3%	29	5µM*
O=c1oc2c(CN3CCN(CCO)CC3)c(O)ccc2cc1-c1ccccn1	i	-4%	-9%	45µM*	-1	61%
Cc1c(Cl)cccc1NS(=O)(=O)c1ccc2c(c1)C1C=CCC1C(c1ccc(C(=O)O)cc1)N2 (stereo not given)	4%[57.1 µM]	10%	?	?	11	0%
SMILES	TrxR1 substrate	PKM2 activator	mIDH1 inhibitor	TrxR1 inh	LDHA inh	GLS inh
COc1ccc(NC(=O)/C(Cl)=C(/Cl)S(=O)(=O)Cc2ccccc2)cn1	11%[57.1 µM]	1%	4%	7.1µM*	-4	0%
CCCCS(=O)(=O)/C=C\C1C2C=CC(C2)C1S(=O)(=O)CCCC (stereo not given)	-2%	4%	3%	-7%	-2	4%
COCCCNC(=O)c1c(NC(=O)c2nc(S(C)(=O)=O)ncc2Cl)sc2c1CCCC2	6%	.	-9%	1.8µM*	3	3%
Cc1c(C(=O)c2no[n+]([O-])c2C(=O)c2cnn(C)c2C)cnn1C	-5%	14%	1%	1.3µM*	-3	9%
Cn1c(CCNC(=O)c2ccco2)nc2cc(NS(=O)(=O)c3ccc(Cl)cc3)ccc21	11%	16µM*	-2%	12%	-6	7%
O=C(CCc1nc2ccccc2s1)N1CCN(S(=O)(=O)c2cccs2)CC1	-8%	?	2%	-3%	-3	-6%
O=C(CC1SC2=NCCN2C1=O)Nc1ccccc1 (stereo not given)	-6%	21%	0%	-2%	-4	0%
CC(C)n1c(SCC(=O)Nc2ccccc2)nc2c1c(=O)[nH]c(=O)n2C	11%[57.1 µM]	8.9µM*	1%	20%[57.1 µM]	-2	16%
O=C(CCc1nc(-c2ccc(F)cc2)no1)Nc1cccc(S(=O)(=O)NC2=NCCC2)c1	.	.	.	.	7	.
CS(=O)(=O)c1nc(S(=O)(=O)c2ccc(Cl)cc2)c(N2CCC(C(N)=O)CC2)s1	-11%	.	-4%	32µM*	-7	14%
CCN1C(=O)[C@H]2[C@@H](c3ccc(-c4ccc(F)cc4)c(OC)c3)N[C@@](C)(C(=O)OC)[C@H]2C1=O	1%	.	4%	79µM*	7	-5%
Cc1ccc(C(=O)N2CCN(c3ccc(NC(=O)c4ccc(Br)o4)cc3)CC2)cc1	2%	-4%	-4%	-10%	-1	37%
CC(=O)c1ccc(N(C(=O)c2ccco2)C(C(=O)NC2CCCC2)c2cccs2)cc1 (stereo not given)	0%[57.1 µM]	.	7%	4%[57.1 µM]	-3	-11%
O=[N+]([O-])C(=C1SCCS1)C(=C(Cl)Cl)N1CCCCC1	0%[57.1 µM]	-3%	15%	2%[57.1 µM]	-3	4%
Oc1ccc(C(c2nnnn2C2CCCCC2)N2CCOCC2)cc1 (stereo not given)	5%[57.1 µM]	-4%	6%	-15%[57.1 µM]	-6	4%
Nc1cccc2c1C(=O)N(C(=O)/C=C/c1cccc(Br)c1)C2=O	8%	2%	0%	20µM*	-12	-64%
COC(=O)N1C(=O)[C@](CC(C)C)(c2ccccc2)N1C(=O)OC	-6%	2%	-8%[38.3 µM]	2µM*	-6	35%
Cc1c(C(=O)C(=O)NCc2ccccc2Cl)c2ccccc2n1C	.	.	.	.	-2	.
[O-]/[N+](=C\c1ccncc1)c1ccc(Br)cc1	-5%	27%	9%	35µM*	6	51%

Screening results from PubChem BioAssay.
